About 83,000 compounds went through this panel and 20% of them were active in at least one assay; those are over-represented in the sample as a whole.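 Step 1: grow cells in 96-well plates. Step 2: add test compound at a single concentration. Step 3: incubate 48 h. Step 4: record percent growth.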 Values without a mark were called inactive. Calls of active or inactive are those of the source. How the source made its calls: active means growth percent below 10; inactive means the rest.
System: COLO 205 colon
Assay: NCI-60 one-dose screen, 48 h (100 = growth as untreated, 0 = no growth, -100 = all killed)
Conditions: 10 µM unless noted

Row | Compound | growth
1 | C=C(CNCCO)[C@@H]1CC[C@]2(CO)CC[C@]3(C)[C@H](CC[C@@H]4[C@@]5(C)CCC(NCCO)C(C)(C)[C@@H]5CC[C@]43C)[C@@H]12 (some centres undefined) | 62.5%
2 | COC(=O)CCc1c(/C=C2\N=C(c3ccc[nH]3)C=C2OC)[nH]c(C)c1C(=O)OCc1ccccc1 | 4.96% (active)
3 | CSc1nc(N)c2c(n1)NC(c1ccccc1)C1CCc3ccccc3C1=N2 (centres undefined) | 78.6%
4 | CC(CN)[C@@H]1CC[C@]2(CO)CC[C@]3(C)[C@H](CC[C@@H]4[C@@]5(C)CCC(NCCO)C(C)(C)[C@@H]5CC[C@]43C)[C@@H]12 (some centres undefined) | 67.5%
5 | O=S(=O)(c1ccc(NCSc2nc3ccccc3s2)cc1)c1ccc(NCSc2nc3ccccc3s2)cc1 | 97.1%
6 | COc1ccc(Cn2cc(C(=O)N=Nc3c(O)[nH]c4ccc(Br)cc34)nn2)cc1 | 115%
7 | Oc1ccc(C(c2ccc(O)cc2)c2ccc(Cl)cn2)cc1 | 4.91% (active)
8 | O=C(Nc1cccc(Cn2c(=O)[nH]c3ccc(Oc4ncccn4)cc3c2=O)c1)c1cccc(Cl)c1 | 71.9%
9 | Cc1ccc(C(=O)Nc2ccc(CN3CCN(C)CC3)c(C(F)(F)F)c2)cc1C#Cc1cnc(N)c2ccccc12 | -66.3% (active)
10 | C[C@H]1c2ccccc2CN1CCCOc1cc2c(cc1OCC1CC1)C1(CCCC1)C(N)=N2 | -66.4% (active)
11 | CC1=C2[C@@H](CC1)[C@]1(C)O[C@@](C(C)C)(C[C@H]1OC(=O)CO)[C@H]2OC(=O)CCCc1ccccc1 | 55.1%
12 | Oc1ccc(Cc2ccc(O)c3ncccc23)c2cccnc12 | 71%
13 | C=C(c1ccc(OC)c(/C=C/C(=O)c2cc(OC)c(OC)c(OC)c2)c1)c1cc(OC)c(OC)c(OC)c1 | -13.6% (active)
14 | COc1ccc(-c2nc(SCCC(C)C)nc(N/N=C(/C)c3ccc(N)cc3)c2C#N)cc1 | 109%
15 | CCCCC1=C(Br)C(=O)c2ncccc2C1=O | -6.16% (active)
16 | COc1ccc(/C(C)=C(\c2ccc(Cl)cc2)c2ccc(OCCCN(C)C)cc2)cc1 | 15%
17 | CC(=O)/C(Br)=C/c1ccc(Br)o1 | 73.8%
18 | CC(C)n1nc(-c2ccc3oc(N)nc3c2)c2c(N)ncnc21 | -3% (active)
19 | CCCNNC(=O)c1ccc(CNC(=O)/C=C/c2ccccc2)cc1 | -16.5% [2.5 µM] (active)
20 | O=C(Nc1ncc(Cc2ccc(Cl)cc2)s1)C1=NCCCCN1 | 110%
21 | COc1cc2c(c(OC)c1OC)CCC(c1cccc(C(=O)Nc3ccc([N+](=O)[O-])cc3)c1)O2 (centres undefined) | 73.2%
22 | C=CCn1c(SCC(=O)Nc2ccc(C(=O)/C=C/c3ccc(Cl)cc3)cc2)nnc1-c1ccccc1 | 105%
23 | c1ccc(Cn2cc3c(c2)-c2nc(Nc4ccccc4)ncc2CC3)cc1 | 106% [100 µM]
24 | Clc1nc(N2CCC[N+]3(CC2)CC[N+]2(CCCNCC2)CC3)nc(N2CCC[N+]3(CC2)CC[N+]2(CCCNCC2)CC3)n1 (centres undefined) | 106%
25 | C#C[C@]1(O)CC[C@H]2[C@@H]3CC=C4c5sc(-c6ccccc6)nc5CC[C@]4(C)[C@H]3CC[C@@]21C | 116%
26 | CCOC(=O)c1ccc2c(c1)[n+](=O)c(C(C)=O)c(C(F)(F)F)n2[O-] | -78.3% (active)
27 | COc1ccc2c(O)cc3c(c2c1)[C@H](CCl)CN3C(=O)c1cc2cc(NC(=O)CCN3CCOCC3)ccc2[se]1 | -78.2% (active)
28 | O=C(/C=C/C12c3ccccc3C(c3ccccc31)C1C(=O)NC(=O)C12)c1cccs1 (centres undefined) | 44%
29 | O=C1c2cccnc2C(=O)c2c1c(C(=O)OCCCN1CCOCC1)c1ccccn21 | -75.8% (active)
